One assay relates to ALK. The settings on record: concentration: 1 μM,replicates: in singlicate; n = 1.
With `OCCn1cc(-c2cnc3nnn(Cc4ccc5ncccc5c4)c3n2)cn1`, the “%Inh” value is reported as 0%.
The same measure, in the same setting: the result for `CCN1CCN(CCCC(=O)Nc2n[nH]c3nc(-c4ccc(O)cc4)c(Br)cc23)CC1` [SB-731579] reads 0%; that for `C[C@@H]1CNc2c(sc3ccc4nc(-c5ccncc5)ccc4c23)C(=O)N1`, 33%; that for `COc1cccc(CNC(=O)NC2CCN(c3ccnc(Nc4cc(OC)c(OC)c(OC)c4)n3)C2)c1` (centres unmarked) [GSK1379765], 72%.
Regarding `CCn1c(-c2nonc2N)nc2cncc(CNC3CCNCC3)c21.Cl` [SB-747651], the “%Inh” value was determined as 63%.
Still for that read-out and setting: next, `O=C(NCC1CC1)c1ccc(-c2cc(C(=O)NC3CC3)ccc2F)cc1` [GW810445]: 10%.
As for `COc1cccc(OC)c1C(=O)Nc1cccc(-c2nn3ccccc3c2-c2ccnc(Nc3cccc(F)c3)n2)c1` [GSK361065], the “%Inh” value was determined as 0%.
On the same count and under the same terms, the result for `Cn1cc(-c2cccc3c(N)c(C(N)=O)nnc23)cn1` reads 10%.
The same measure, in the same setting: next, `CC(C)S(=O)(=O)N1CCN(Cc2ccc3c(c2)nc(NC(=O)c2ccsc2)n3C[C@H](O)c2ccccc2)CC1` [GW635815]: 68%.
The same measure, in the same setting: the result for `Cc1ccc(CC(=O)N2CCc3cc(-c4cn(C)c5ncnc(N)c45)ccc32)cc1` [GSK2634758] reads 0%.
As for `CCn1c(-c2nonc2N)nc2cncc(Br)c21` [SB-738004], the “%Inh” value was 31%.
Take `O=C(Nc1ccccc1)c1cccc(Oc2ccc3nccn3n2)c1`: the “%Inh” value was determined as 0%.
Still for that read-out and setting: the result for `COC(=O)Nc1nc2cc(Oc3ccc(NC(=O)Nc4cc(C(F)(F)F)ccc4Cl)cc3)ccc2[nH]1.Cl` [GW697465] reads 30%; that for `O=C1NCCc2[nH]c(-c3ccncc3)cc21`, 0%; that for `CNC(=O)c1ccccc1Nc1nc(Nc2cccc(CS(C)(=O)=O)c2)ncc1C.O=CO` [GSK1520489], 95.1%.
Regarding `O=C(Nc1cccc(Oc2ccc3nccn3n2)c1)Nc1cccc(C(F)(F)F)c1`, the “%Inh” value was determined as 14%.
For `COc1ccc(Nc2nccc(N3CCC(NC(=O)c4cccc(C#N)c4)C3)n2)cc1` (centres unmarked) [GSK1379730], the “%Inh” value worked out at 28%.
`COc1cc2nccc(Nc3ccc(Oc4ccccc4)cc3)c2cc1OC.Cl` [GI261656]: the “%Inh” value was determined as 4%.
Still for that read-out and setting: the result for `C[C@@H](Oc1cc(-n2cnc3ccc(-c4ccncc4)cc32)sc1C(N)=O)c1ccccc1Cl` [GSK483724] reads 20%.
Same read-out and setting: the result for `CC(=O)Nc1ccc(-c2cc3ncnc(SCC(=O)O)c3s2)cc1` reads 7%; that for `NC(=O)c1ccc(-c2cc3ncnc(SCC(=O)O)c3s2)cc1`, 0%; that for `COc1cc(Nc2nccc(N3CCC(NC(=O)c4cccc(C#N)c4)C3)n2)cc(OC)c1OC` (centres unmarked) [GSK1379751], 14%.
`Cn1ccc2ncnc(Oc3ccc(NC(=O)Nc4cc(C(C)(C)C)on4)c(Cl)c3)c21`: the “%Inh” value was 38%.
As for `Cn1ccc2ncnc(Oc3ccc(NC(=O)Nc4cccc(C(F)(F)F)c4)c(F)c3)c21`, the “%Inh” value was 20%.
Regarding `CC(=O)Nc1nc2cnc(Nc3cc(NC(=O)c4cccc(CC(C)(C)C#N)c4)ccc3C)nc2s1`, the “%Inh” value turned out to be 42%.
With `c1ccc(Oc2ccc(Nc3ccnc4ccc(-c5ccccn5)cc34)cc2)cc1` [GW407034], the “%Inh” value worked out at 28%.
For the compound `COC(=O)c1cccc(NC(=O)NC2CCN(c3ccnc(Nc4cc(OC)c(OC)c(OC)c4)n3)C2)c1` (centres unmarked) [GSK1379767], the “%Inh” value is recorded as 50%.
For `Cc1cccc(-c2nc(Nc3ccncc3)c3sccc3n2)n1` [GW869641], the “%Inh” value is on record as 33%.
With `CC(=O)c1c(-c2ccncc2)[nH]c(-c2ccncc2)c1C` [GW493036], the “%Inh” value is given as 31%.
For `Cc1nnc(-c2ccc3occ(-c4ccc(S(C)=O)cc4)c3n2)o1` (centres unmarked), the “%Inh” value was 0%.
Same read-out and setting: the result for `Cc1ccc2c(-c3ccnc(Nc4ccc(C(F)(F)F)cc4)n3)cnn2n1` [GW819776] reads 0%.
The same measure, in the same setting: next, `Cn1ccc2ncnc(Oc3ccc(NC(=O)Nc4cncc(C(F)(F)F)c4)c(Cl)c3)c21`: 0%; `Cl.Nc1n[nH]c2cc(-c3ccccn3)ccc12` [GSK2189892]: 16%; `C[C@@H](Oc1cc(-n2cnc3cc(-c4cnn(C)c4)ccc32)sc1C(N)=O)c1ccccc1Cl` [GSK580432]: 31%.
As for `CN1CCN(CCCNc2nccc(-c3c(-c4ccc(F)cc4)nn4cc(C(N)=O)ccc34)n2)CC1` [GW622475], the “%Inh” value came to 26%.
Regarding `O=C(Nc1n[nH]c2cc(-c3ccco3)ccc12)C1CC1` [SB-737447], the “%Inh” value was found to be 7%.
Consider `NC(=O)Nc1sc(-c2ccc(F)cc2)cc1C(N)=O` [GW789449], for which the “%Inh” value amounted to 52%.

Another assay has as its system T1, AMPK-alpha1.
T1 construct: gene PRKAA1
The settings on record: concentration: 1 μM,replicates: in singlicate; n = 1.
`OCCn1cc(-c2cnc3nnn(Cc4ccc5ncccc5c4)c3n2)cn1`: the “%Inh” value was 3%.
On the same count and under the same terms, next, `CCN1CCN(CCCC(=O)Nc2n[nH]c3nc(-c4ccc(O)cc4)c(Br)cc23)CC1` [SB-731579]: 0%.
The same measure, in the same setting: next, `C[C@@H]1CNc2c(sc3ccc4nc(-c5ccncc5)ccc4c23)C(=O)N1`: 20%.
As to `COc1cccc(CNC(=O)NC2CCN(c3ccnc(Nc4cc(OC)c(OC)c(OC)c4)n3)C2)c1` (centres unmarked) [GSK1379765], the “%Inh” value came to 0%.
Turning to `CCn1c(-c2nonc2N)nc2cncc(CNC3CCNCC3)c21.Cl` [SB-747651], the “%Inh” value was determined as 6%.
Same read-out and setting: next, `O=C(NCC1CC1)c1ccc(-c2cc(C(=O)NC3CC3)ccc2F)cc1` [GW810445]: 0%; `COc1cccc(OC)c1C(=O)Nc1cccc(-c2nn3ccccc3c2-c2ccnc(Nc3cccc(F)c3)n2)c1` [GSK361065]: 25%; `Cn1cc(-c2cccc3c(N)c(C(N)=O)nnc23)cn1`: 47%.
Same read-out and setting: the result for `CC(C)S(=O)(=O)N1CCN(Cc2ccc3c(c2)nc(NC(=O)c2ccsc2)n3C[C@H](O)c2ccccc2)CC1` [GW635815] reads 0%; that for `Cc1ccc(CC(=O)N2CCc3cc(-c4cn(C)c5ncnc(N)c45)ccc32)cc1` [GSK2634758], 0%.
The same measure, in the same setting: next, `CCn1c(-c2nonc2N)nc2cncc(Br)c21` [SB-738004]: 18%.
Turning to `O=C(Nc1ccccc1)c1cccc(Oc2ccc3nccn3n2)c1`, the “%Inh” value is 5%.
Same read-out and setting: the result for `COC(=O)Nc1nc2cc(Oc3ccc(NC(=O)Nc4cc(C(F)(F)F)ccc4Cl)cc3)ccc2[nH]1.Cl` [GW697465] reads 0%; that for `O=C1NCCc2[nH]c(-c3ccncc3)cc21`, 6%.
On the same count and under the same terms, next, `CNC(=O)c1ccccc1Nc1nc(Nc2cccc(CS(C)(=O)=O)c2)ncc1C.O=CO` [GSK1520489]: 96.4%.
With `O=C(Nc1cccc(Oc2ccc3nccn3n2)c1)Nc1cccc(C(F)(F)F)c1`, the “%Inh” value worked out at 0%.
On the same count and under the same terms, next, `COc1ccc(Nc2nccc(N3CCC(NC(=O)c4cccc(C#N)c4)C3)n2)cc1` (centres unmarked) [GSK1379730]: 0%.
On the same count and under the same terms, the result for `COc1cc2nccc(Nc3ccc(Oc4ccccc4)cc3)c2cc1OC.Cl` [GI261656] reads 0%; that for `C[C@@H](Oc1cc(-n2cnc3ccc(-c4ccncc4)cc32)sc1C(N)=O)c1ccccc1Cl` [GSK483724], 8%.
On the same count and under the same terms, next, `CC(=O)Nc1ccc(-c2cc3ncnc(SCC(=O)O)c3s2)cc1`: 2%.
For `NC(=O)c1ccc(-c2cc3ncnc(SCC(=O)O)c3s2)cc1`, the “%Inh” value is on record as 0%.
`COc1cc(Nc2nccc(N3CCC(NC(=O)c4cccc(C#N)c4)C3)n2)cc(OC)c1OC` (centres unmarked) [GSK1379751]: the “%Inh” value is given as 0%.
Consider `Cn1ccc2ncnc(Oc3ccc(NC(=O)Nc4cc(C(C)(C)C)on4)c(Cl)c3)c21`, for which the “%Inh” value was found to be 0%.
For `Cn1ccc2ncnc(Oc3ccc(NC(=O)Nc4cccc(C(F)(F)F)c4)c(F)c3)c21`, the “%Inh” value worked out at 0%.
On the same count and under the same terms, the result for `CC(=O)Nc1nc2cnc(Nc3cc(NC(=O)c4cccc(CC(C)(C)C#N)c4)ccc3C)nc2s1` reads 3%.
The same measure, in the same setting: next, `c1ccc(Oc2ccc(Nc3ccnc4ccc(-c5ccccn5)cc34)cc2)cc1` [GW407034]: 10%; `COC(=O)c1cccc(NC(=O)NC2CCN(c3ccnc(Nc4cc(OC)c(OC)c(OC)c4)n3)C2)c1` (centres unmarked) [GSK1379767]: 16%; `Cc1cccc(-c2nc(Nc3ccncc3)c3sccc3n2)n1` [GW869641]: 20%.
For `CC(=O)c1c(-c2ccncc2)[nH]c(-c2ccncc2)c1C` [GW493036], the “%Inh” value stood at 13%.
In the case of `Cc1nnc(-c2ccc3occ(-c4ccc(S(C)=O)cc4)c3n2)o1` (centres unmarked), the “%Inh” value stood at 0%.
On to `Cc1ccc2c(-c3ccnc(Nc4ccc(C(F)(F)F)cc4)n3)cnn2n1` [GW819776], for which the “%Inh” value was 11%.
`Cn1ccc2ncnc(Oc3ccc(NC(=O)Nc4cncc(C(F)(F)F)c4)c(Cl)c3)c21`: the “%Inh” value worked out at 0%.
The same measure, in the same setting: next, `Cl.Nc1n[nH]c2cc(-c3ccccn3)ccc12` [GSK2189892]: 0%; `C[C@@H](Oc1cc(-n2cnc3cc(-c4cnn(C)c4)ccc32)sc1C(N)=O)c1ccccc1Cl` [GSK580432]: 39%; `CN1CCN(CCCNc2nccc(-c3c(-c4ccc(F)cc4)nn4cc(C(N)=O)ccc34)n2)CC1` [GW622475]: 18%.
`O=C(Nc1n[nH]c2cc(-c3ccco3)ccc12)C1CC1` [SB-737447]: the “%Inh” value worked out at 3%.
As for `NC(=O)Nc1sc(-c2ccc(F)cc2)cc1C(N)=O` [GW789449], the “%Inh” value is listed as 25%.

These data come from publication PMC5540273 (PLoS ONE, 2017).
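Also: KINOMEscan kinase panel screen.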
